In the library only some 6.9% were active in any assay of this set; here they are far more common.
SKKanGAS inh = SKKanGAS growth inhibition; S. pyogenes SKKanGAS, kanamycin growth, BacTiter-Glo, 6 h; inhibition, % at 7.5 µM; 300,000 compounds, 1.3% hits;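 active = mean replicate score, as percent of positive control median, at least 50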;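 also: strain carries kanamycin resistance gene driven by streptokinase promoter and grows in 40 µg/ml kanamycin; loss of luminescence reflects streptokinase promoter inhibition or plain growth inhibition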
Mdm2 MdmX PPI = inhibitors of human Mdm2/MdmX interaction; O15151+Q00987; AID 485346; 330,000 compounds, 3% hits; inhibition, % at 8 µM; SaOS-2 split-luciferase Mdm2/MdmX complementation, luminescence;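 active = inhibition of at least 50% at 8 µM in the primary screen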
Target sequence (O15151 whole entry, looked up): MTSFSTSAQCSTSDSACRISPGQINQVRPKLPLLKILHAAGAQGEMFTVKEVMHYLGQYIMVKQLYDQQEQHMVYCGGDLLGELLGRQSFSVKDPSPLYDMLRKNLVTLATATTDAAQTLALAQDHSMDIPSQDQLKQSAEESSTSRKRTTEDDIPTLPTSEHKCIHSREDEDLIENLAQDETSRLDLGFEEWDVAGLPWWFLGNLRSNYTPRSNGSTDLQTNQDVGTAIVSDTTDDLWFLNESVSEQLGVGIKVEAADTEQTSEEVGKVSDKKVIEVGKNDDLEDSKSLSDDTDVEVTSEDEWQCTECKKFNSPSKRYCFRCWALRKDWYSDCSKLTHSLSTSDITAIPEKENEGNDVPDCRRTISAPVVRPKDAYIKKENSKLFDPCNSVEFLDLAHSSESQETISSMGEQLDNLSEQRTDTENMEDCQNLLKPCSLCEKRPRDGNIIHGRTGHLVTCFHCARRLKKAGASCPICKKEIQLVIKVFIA
Target sequence (Q00987 whole entry, looked up): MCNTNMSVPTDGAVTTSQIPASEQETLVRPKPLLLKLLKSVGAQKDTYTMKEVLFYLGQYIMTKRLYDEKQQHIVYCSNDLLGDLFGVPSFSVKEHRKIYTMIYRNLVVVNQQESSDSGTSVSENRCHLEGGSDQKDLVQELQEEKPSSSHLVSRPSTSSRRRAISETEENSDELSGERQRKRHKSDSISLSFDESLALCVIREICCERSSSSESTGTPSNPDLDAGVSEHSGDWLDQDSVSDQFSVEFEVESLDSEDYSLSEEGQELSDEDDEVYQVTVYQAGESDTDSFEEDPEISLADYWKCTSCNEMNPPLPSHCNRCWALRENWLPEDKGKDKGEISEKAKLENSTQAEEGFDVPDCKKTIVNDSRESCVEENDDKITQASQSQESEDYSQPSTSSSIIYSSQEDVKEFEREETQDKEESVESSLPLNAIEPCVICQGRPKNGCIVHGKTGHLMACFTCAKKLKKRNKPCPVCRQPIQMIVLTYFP
NR3A LBD binder = modulates the human NR3A ligand-binding domain; Tm shift relative to glycine control, % at 25 µM; 340,000 compounds, 2.5% hits; NR3A LBD differential scanning fluorimetry, Tm shift; 0% = protein alone, 100% = glycine-bound protein;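 active = melting temperature shift of at least 10% of the positive control shift, at one fixed dose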
Beta apoptosis = beta cell apoptosis inhibition; 300,000 compounds, 0.8% hits; INS-1E cytokine-induced death, ATP luminescence, 48 h; percent of positive-control rescue, neutral wells zero; protection from apoptosis, % (concentration not given with the values); AID 435005;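 active = Every replicate reaches about 75%, or at least half do and their mean reaches it too, limit read from the data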;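 also: higher means more ATP so stronger rescue from cytokine killing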
CSC inhib = blocks cancer stem cells | 300,000 compounds, 1.1% hits | cancer stem cell-like cells viability, luminescence | inhibition, % at 7.5 µM | AID 2717; in the data active = inhibition above about 75%; tested in HMLE shEcad cells
MPTP inh = permeability transition pore inhibition. AID 602449. isolated mouse mitochondria, Ca2+ swelling absorbance, 30 min. inhibition, % at 10 µM. 360,000 compounds, 1.4% hits;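 active = inhibition of 50% or more, scaled per plate between neutral and stimulator controls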
Mdm2-MdmX conf = human Mdm2/MdmX binding inhibition, confirmed; luminescent assay; inhibition, % at 8 µM; AID 489028; 10,000 compounds, 55% hits; shares compounds with Mdm2 MdmX PPI; in the data active = inhibition above about 40%
FLuc counter = full-length luciferase inhibition in Mdm2/MdmX counter-screen. inhibition, % at 8 µM. 6,200 compounds, 77% hits. AID 504607. SaOS-2 full-length luciferase counterscreen, luminescence. shares compounds with Mdm2 MdmX PPI;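 active = mean inhibition at 8 µM reaching about 37%, which flags the compound as non-specific, limit read from the data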;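 also: p53-null SaOS-2 cells with luciferase driven by a doxycycline-inducible promoter; compound on cells about two nights before reading with doxycycline added after day one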
A number is an active result; . = inactive; / = no result given.

SMILES | SKKanGAS inh | Mdm2 MdmX PPI | NR3A LBD binder | Beta apoptosis | CSC inhib | MPTP inh | Mdm2-MdmX conf | FLuc counter
O=C(Cc1csc(Nc2nc(=S)[nH]c3ccccc23)n1)N1CCN(c2cccc(C(F)(F)F)c2)CC1 | . | 69.0 | . | . | . | . | . | /
Clc1ccc(C2=Nn3c(nnc3-c3n[nH]c4c3CCC4)SC2)cc1Cl | . | 89 | . | . | . | . | 69 | .
COc1ccc(NC(=O)Cn2c3ccccc3c3nc4n(c(=O)c32)CCS4)cc1 | . | 70 | . | . | . | . | . | /
Cc1ccc(Cl)cc1N1CCN(C(=O)c2noc(C)c2[N+](=O)[O-])CC1 | . | 75 | . | / | / | . | 76 | 60
FC(F)(F)c1ccc(CN2C[C@@H]3C(c4ccc(C(F)(F)F)cc4)C4(c5cccnc5)CC3(C4)[C@H]2c2ccccc2)cc1 (stereo not given in full) | . | 65 | . | 109 | . | . | . | /
N#CC1=C(N)NC(SCc2ccc(F)cc2)=C(C#N)C12CCCCC2 | . | 59 | . | . | . | . | 60 | 72
Cc1oc2c(c(C)cc3oc(=O)c(CC(=O)N[C@@H](CCCNC(N)=O)C(=O)O)c(C)c32)c1C | . | . | . | . | . | . | / | /
CCOC(=O)C1=C[C@@H](CC)N(S(=O)(=O)c2ccc(C)cc2)[C@H]1c1cccs1 | / | / | / | / | / | . | / | /
Cc1cccc(CNc2ncnc3ccc(-c4ccc5c(c4)OCCO5)cc23)c1 | / | 66 | . | 108 | . | . | . | /
O=C(O)CC/C(=C\c1ccc(N2CCOCC2)c([N+](=O)[O-])c1)c1nc2ccccc2s1 | . | / | . | / | / | . | / | /
N#C/C(=C\C=C\c1ccccc1[N+](=O)[O-])c1nc(-c2ccc3c(c2)OCO3)cs1 | . | 63.3 | . | . | . | . | . | /
CN1/C(=C\C=C2/C(=O)Oc3ccccc3C2=O)C(C)(C)c2ccccc21 | . | / | . | . | . | / | / | /
NC(=O)c1nn(-c2ccccc2)nc1NC(=O)Cn1nnc(-c2ccccc2)n1 | . | 61 | . | . | . | . | . | /
C=CCC[C@H](Cc1ccc(F)cc1)C(=O)OC[C@H](Cc1c[nH]c2ccccc12)NC(=O)[C@H](CC=C)CC(=O)N(CCO)Cc1ccccc1 | / | 89.9 | . | . | / | . | . | /
COc1ccc(C(=O)/C=C/c2cccc(OCc3ccccc3)c2)cc1CSCC(=O)O | . | . | . | . | . | . | / | /
CC(C)C(=O)Nc1ccc(N2CCN(C(=O)c3cccs3)CC2)cc1 | . | . | . | . | . | . | / | /
CC(C)NC(=O)N(C)C[C@H]1Oc2ccc(NC(=O)C3CC3)cc2C(=O)N([C@H](C)CO)C[C@@H]1C | / | . | . | . | . | . | / | /
N=c1c(C(=O)NCc2ccc(F)cc2)cc2c(=O)n3ccccc3nc2n1CCCN1CCOCC1 | / | 53 | . | . | . | . | . | /
CC(C)OP(=O)(OC(C)C)C(Nc1ccccc1)c1cccnc1 (stereo not given) | . | . | . | . | . | . | / | /
O=C(c1cc(-c2ccc(Br)cc2)nc2ccccc12)N1CCN(c2ccccc2O)CC1 | 58.7 | 55.8 | . | . | / | . | . | /
Cc1nnc2c3ccccc3c(-c3cccs3)nn12 | . | 54.1 | . | . | . | . | . | 53.4
O=C(CNC(=O)c1ccccc1Cl)N/N=C/c1ccc([N+](=O)[O-])s1 | . | . | . | . | . | . | / | /
COc1ccccc1NC(=O)CSc1nnnn1C1CCCCC1 | . | . | . | . | / | . | / | /
c1ccc(C2=Nn3c(nnc3-c3n[nH]c4c3CCC4)SC2)cc1 | . | 71 | . | / | . | . | 51 | 89
COC(=O)c1[nH]c2ccc(F)cc2c1NS(=O)(=O)c1ccc(OC)cc1 | . | 57 | . | . | . | . | 58 | 62
SMILES | SKKanGAS inh | Mdm2 MdmX PPI | NR3A LBD binder | Beta apoptosis | CSC inhib | MPTP inh | Mdm2-MdmX conf | FLuc counter
CCc1ccc2nc(N(CCCN(C)C)C(=O)c3ccc(S(=O)(=O)N(C)C4CCCCC4)cc3)sc2c1 | . | 65.9 | . | . | . | . | 47.6 | 55.8
COc1ccc(CC(=O)Nc2cccc(-c3nnc(-c4ccccc4)o3)c2)cc1OC | . | / | . | / | / | . | / | /
COc1ccc(CCNC(=O)c2cc3c(=O)n4cccc(C)c4nc3n(CCCN3CCOCC3)c2=N)cc1 | . | 65 | . | . | . | . | . | /
CCOC(=O)[C@]12CCCC=C1N(Cc1ccccc1)C(=O)[C@H](CC(=O)NCc1cccs1)C2 | / | / | / | / | / | . | / | /
CCN1C(=O)[C@H]2[C@@H](c3ccc(-c4ccc(F)cc4)c(OC)c3)N3CCC[C@@]3(C(=O)OC)[C@H]2C1=O | . | . | . | . | . | . | / | /
COC(=O)c1cccc(C23CC4(C2)[C@H](CN(Cc2ccc(C(F)(F)F)cc2)[C@@H]4c2ccccc2)C3c2ccc(C(F)(F)F)cc2)c1 (stereo not given in full) | . | 73 | . | . | . | / | 59 | .
CNc1nc2c(-c3ccc(Cl)cc3)nnn2c2ccccc12 | . | 60.6 | . | . | . | . | 42.2 | 68.7
CNC(=O)c1c(NC(=O)c2cc(-c3cc(C)c(C)cc3O)n[nH]2)sc2c1CCCC2 | . | 50 | . | . | . | / | . | /
CCCn1c(=O)c(C(=O)NCc2ccccc2OC)c(O)c2ccccc21 | . | . | . | . | . | . | / | /
Cc1nc(Sc2ccc(Br)cc2)c(C#N)c(C)c1[N+](=O)[O-] | . | 52.9 | . | . | 83.5 | . | . | /
CCOc1ccc(OCCC(=O)OCC(=O)N2CCN(c3ccc(OC)cc3)CC2)cc1 | . | . | . | . | . | . | / | /
O=C(N/N=C/c1cc(Br)c(Br)s1)c1ccncc1 | . | 51 | . | 85 | . | . | . | /
Cc1ccc(O)c(C(CC(=O)NC2CCCCC2)c2ccccc2)c1 (stereo not given) | . | . | . | . | . | . | / | /
Nc1nc(F)nc2c1ncn2[C@@H]1O[C@H](CO)[C@@H](O)[C@H]1O | . | 98.6 | . | 94.3 | . | . | 100.0 | .
CCCCc1ccc(-n2c(Cc3cccs3)n[nH]c2=S)cc1 | . | . | . | . | . | . | / | /
CN1CCN(CCCNC(=O)c2ccc(/C=C3/Sc4ccccc4N(Cc4cccc(Cl)c4)C3=O)cc2)CC1 | . | / | . | / | / | . | / | /
COC(=O)C1CCN(C(=O)[C@H](C)NC(=O)C2CC(=O)N(c3ccc(F)cc3)C2)CC1 (stereo not given in full) | . | . | . | . | . | . | / | /
N#Cc1cccc(NC(=O)C2SC(=Nc3ccccc3)C(C(=O)N3CCOCC3)=C2N)c1 (stereo not given) | . | . | . | . | . | . | / | /
O=C1CCCc2c1cc(C(=O)Nc1ccc(Br)cn1)c(=O)n2-c1ccccc1 | . | 57 | . | . | . | . | . | /
Cc1ccccc1OCC(=O)O/N=C(\N)Cc1cccs1 | . | . | . | / | / | . | / | /

Source: PubChem BioAssay (several laboratories)
